Test results from PMC7826789 (International Journal of Molecular Sciences, 2021).

What was measured:
Details in all cases: Compound Concentration (nM):1000
SIK = system: T1, SIK
T1 construct: gene SIK1

SLK = system: SLK
SNARK = system: T2, SNARK
T2 construct: gene NUAK2

SNRK = system: SNRK
SRC = system: SRC
SRMS = system: SRMS
SRPK1 = system: SRPK1
SRPK2 = system: SRPK2
SRPK3 = system: SRPK3
STK16 = system: STK16
STK33 = system: STK33
STK35 = system: STK35
STK36 = system: STK36
STK39 = system: STK39
SYK = system: SYK
SgK110 = system: SgK110
TAK1 = system: T3, TAK1
T3 construct: gene MAP3K7

TAOK1 = system: TAOK1
TAOK2 = system: TAOK2
TAOK3 = system: TAOK3
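Also: KINOMEscan scanMAX binding as percent activity remaining versus control; lower means stronger binding.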

Compound | Percent Control (SIK) [%] | Percent Control (SLK) [%] | Percent Control (SNARK) [%] | Percent Control (SNRK) [%] | Percent Control (SRC) [%] | Percent Control (SRMS) [%] | Percent Control (SRPK1) [%] | Percent Control (SRPK2) [%] | Percent Control (SRPK3) [%] | Percent Control (STK16) [%] | Percent Control (STK33) [%] | Percent Control (STK35) [%] | Percent Control (STK36) [%] | Percent Control (STK39) [%] | Percent Control (SYK) [%] | Percent Control (SgK110) [%] | Percent Control (TAK1) [%] | Percent Control (TAOK1) [%] | Percent Control (TAOK2) [%] | Percent Control (TAOK3) [%]
CC(C)COC(=O)c1ccc2c(c1)/C(=C/Nc1ccc(S(N)(=O)=O)cc1)C(=O)N2 [GW416981X] | 100 | 100 | 13 | 100 | 100 | 100 | 100 | 100 | 100 | 6.8 | 24 | 100 | 100 | 100 | 100 | 100 | 21 | 85 | 100 | 99
O=C1Nc2ccc(C(=O)c3ccco3)cc2C1=Cc1cc(Cl)c(O)c(Cl)c1 [GW406108X] | 93 | 100 | 79 | 100 | 100 | 89 | 88 | 100 | 100 | 60 | 86 | 100 | 87 | 81 | 100 | 100 | 30 | 40 | 100 | 85
Cl.c1ccc(Cc2nc3ccc(Nc4ncnc5ccccc45)cc3[nH]2)cc1 [GR269666A] | 100 | 100 | 100 | 100 | 100 | 100 | 100 | 100 | 78 | 100 | 97 | 100 | 100 | 100 | 100 | 100 | 100 | 100 | 100 | 100
COC(=O)Nc1nc2ccc(Oc3ccc(NC(=O)Nc4cc(C(F)(F)F)ccc4F)cc3)cc2s1.Cl [GW693917A] | 98 | 68 | 86 | 100 | 54 | 92 | 86 | 90 | 74 | 76 | 44 | 86 | 100 | 87 | 98 | 100 | 5.8 | 84 | 86 | 93
O=C(Nc1n[nH]c2nc(-c3ccc(O)cc3)c(Br)cc12)C1CC1 [SB-725317] | 100 | 41 | 100 | 100 | 100 | 100 | 100 | 100 | 100 | 76 | 96 | 100 | 100 | 99 | 100 | 100 | 95 | 1 | 2.6 | 2.6
C[C@@H](Oc1cc(-n2cnc3ccc(OC4CCN(C)CC4)cc32)sc1C(N)=O)c1ccccc1Cl [GSK579289A] | 100 | 7.9 | 1 | 59 | 100 | 94 | 92 | 86 | 100 | 69 | 100 | 82 | 76 | 83 | 100 | 100 | 38 | 75 | 96 | 79
Cl.O=C(Nc1ccc(Oc2ccc3[nH]c(NC(=O)c4ccco4)nc3c2)cc1)Nc1cc(C(F)(F)F)ccc1F [GW683134A] | 100 | 40 | 100 | 95 | 96 | 100 | 100 | 100 | 84 | 92 | 9.8 | 81 | 100 | 100 | 100 | 100 | 9.1 | 100 | 97 | 100
COc1cc2ncn(-c3cc(O[C@H](C)c4ccccc4Cl)c(C(N)=O)s3)c2cc1OC [GSK237701A] | 100 | 0.4 | 4.3 | 91 | 79 | 92 | 100 | 100 | 100 | 60 | 100 | 90 | 98 | 94 | 78 | 100 | 78 | 54 | 79 | 71
CN1CCN(C(=O)c2ccc(NC(=O)Nc3ccc(N(C)c4ccnc(Nc5ccc(CS(C)(=O)=O)cc5)n4)cc3)cc2)CC1.Cl [GW830263A] | 92 | 8.9 | 39 | 78 | 100 | 77 | 2.3 | 80 | 7.7 | 15 | 92 | 71 | 37 | 79 | 34 | 89 | 25 | 71 | 76 | 83
COc1cc(/C=N/Nc2ncnc3[nH]ncc23)ccc1O [GW578748X] | 87 | 100 | 36 | 100 | 22 | 39 | 97 | 91 | 98 | 32 | 95 | 100 | 57 | 60 | 51 | 100 | 32 | 51 | 80 | 77
COc1ccc2c(-c3ccnc(Nc4cccc(OC(F)(F)F)c4)n3)cnn2n1 [GW810372X] | 100 | 100 | 73 | 98 | 100 | 99 | 88 | 87 | 92 | 9.4 | 90 | 100 | 100 | 86 | 83 | 100 | 95 | 73 | 98 | 100
CN(C)c1cc2c(Nc3ccc4c(cnn4Cc4ccccc4)c3)ncnc2cn1 [GW282974X] | 29 | 81 | 100 | 88 | 100 | 74 | 82 | 100 | 97 | 88 | 84 | 100 | 100 | 95 | 100 | 100 | 93 | 92 | 86 | 100
CCS(=O)(=O)c1ccc(OC)c(Nc2ncc(-c3cccc(F)c3)o2)c1 [GW621970X] | 100 | 100 | 100 | 100 | 19 | 67 | 92 | 97 | 100 | 38 | 95 | 100 | 100 | 100 | 81 | 100 | 100 | 87 | 100 | 100
Cl.O=C(O[C@H]1CN[C@H](C#Cc2cc3ncnc(Nc4ccc5c(cnn5Cc5ccccc5)c4)c3s2)C1)N1CCOCC1 [GSK200398A] | 100 | 98 | 100 | 100 | 100 | 92 | 84 | 85 | 100 | 100 | 90 | 99 | 100 | 83 | 91 | 100 | 100 | 91 | 97 | 100
COc1cccc(-n2ncc3c(N/N=C/c4ccncc4)ncnc32)c1 [GW784752X] | 100 | 100 | 100 | 100 | 54 | 99 | 94 | 100 | 99 | 82 | 100 | 100 | 96 | 100 | 79 | 100 | 97 | 39 | 97 | 91
COc1ccccc1-c1cc(/C=C2\C(=O)Nc3ncc(Br)cc32)cc(Br)c1O [GW442130X] | 100 | 100 | 89 | 100 | 91 | 100 | 100 | 100 | 100 | 87 | 100 | 100 | 100 | 67 | 100 | 100 | 81 | 93 | 100 | 89
CC1=C(C(=O)Nc2ccc3[nH]ncc3c2)C(c2ccc(Cl)c(Cl)c2)CC(=O)N1 (centres unmarked) [GSK299115A] | 97 | 98 | 25 | 100 | 80 | 88 | 99 | 100 | 90 | 85 | 82 | 84 | 100 | 81 | 99 | 100 | 82 | 68 | 77 | 81
COc1ccc(COc2ccc(Cc3cnc(N)nc3N)cc2OC)cc1 [GW632580X] | 96 | 93 | 88 | 87 | 88 | 100 | 100 | 95 | 100 | 93 | 100 | 100 | 74 | 91 | 100 | 100 | 97 | 100 | 100 | 100
NS(=O)(=O)c1ccc(Nc2ncc(-c3ccccc3)o2)cc1 [GW572399X] | 100 | 100 | 79 | 100 | 100 | 100 | 94 | 100 | 98 | 31 | 100 | 100 | 100 | 100 | 93 | 100 | 100 | 72 | 97 | 86
COc1cc(C)c(N(C)C(=O)CN(C)C)cc1Nc1nc(Nc2cccc(F)c2C(N)=O)c2cc[nH]c2n1 [GSK2219385] | 100 | 100 | 100 | 76 | 100 | 100 | 90 | 100 | 100 | 83 | 91 | 98 | 100 | 81 | 100 | 100 | 93 | 100 | 100 | 100
COc1ccc2[nH]c3c4[nH]c5ccc(OC)cc5c4c4c(c3c2c1)C(=O)NC4=O [GW296115X] | 67 | 96 | 59 | 56 | 87 | 100 | 86 | 94 | 100 | 74 | 33 | 80 | 70 | 100 | 73 | 100 | 20 | 100 | 96 | 96
C/C(Nc1ccc(S(N)(=O)=O)cc1)=C1/C(=O)Nc2ccccc21 [GW335962X] | 100 | 92 | 65 | 100 | 100 | 91 | 82 | 88 | 87 | 41 | 92 | 95 | 98 | 64 | 94 | 100 | 70 | 81 | 92 | 94
